Luc counter = Counterscreen for Luciferase (Kinase-Glo TM) Inhibition; actives 0.28% (n = 200,000); Potency, µM (doses to about 38.3 µM), for inactives: top-dose activity change, negative = inhibition, actives largely listed as inhibitors; Luciferin 4-monooxygenase (Photuris pensylvanica), Q27757; Kinase-Glo luciferase, ATP luminescence, 8 min; active = well fitted inhibition curve with a large enough effect; inconclusive = small, poorly fitted or top-dose-only effect; also: potency is read from the fitted curve at half-maximal effect; nearly all actives have a fitted effect of over 60% in size
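Substrate mix (final 50 mM imidazole pH 7.2, 50 mM KCl, 7 mM MgCl2, 10 uM ATP, 0.01% Tween 20, 0.05% BSA) plus pin-tool compound, then Kinase-Glo detection mix; 8 min ambient, luminescence read.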
Lamin A splicing = qHTS Assay for Modulators of Lamin A Splicing; actives 0.01% (n = 200,000); Potency, µM (titrated, usually from 46.1 µM), for inactives: at the top dose ratio change, negative = inhibition, actives largely listed as inhibitors; HeLa LMNA splicing GFP/RFP minigene ratio, 48 h; active = well fitted inhibition curve with a large enough effect in the signal ratio, with a control signal flat, not every such curve was filed as active; inconclusive = small, poorly fitted or top-dose-only effect, or effect the other way, or a change in a side signal; the % refers to the signal ratio; also: potency is read from the fitted curve at half-maximal effect
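S3 HeLa cells stably expressing lamin A-EGFP splicing minigene plus DsRed2, 600 cells/well, 48 h compound exposure at 37C. Laser-scanning cytometry; analysed as GFP (500-530 nm)/RFP (575-640 nm) total intensity ratio; 0.5% DMSO vehicle.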
PNC assembly inh = High Content Assay for Compounds that inhibit the Assembly of the Perinucleolar Compartment; PC3M PTB-GFP, PNC prevalence imaging, 16 h; active compounds read low; activity change (PNC), negative = inhibition, % at 10 µM; actives 3.1% (n = 140,000); AID 2417, 2010;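 active = readout at or below -70, meaning at least 70% loss of cells showing the perinucleolar compartment, a nuclear body marking cancer cells; inconclusive = readout between -30 and a set limit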;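 also: plate controls were DMSO wells for no effect and camptothecin positive control wells for full effect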
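Compounds are pinned in duplicate onto adhered PC3M cells stably expressing GFP-tagged PTB and incubated 16 h at 37 C. Cells are then fixed, nuclei stained with Hoechst, and PNC-positive cells counted.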
ALDH1A1 block = qHTS Assay for Inhibitors of Aldehyde Dehydrogenase 1 (ALDH1A1). actives 7.3% (n = 220,000). Potency, µM (titrated, usually from 75.3 µM), for inactives: at the top dose activity, negative = inhibition, usual class: inhibitors. Aldehyde dehydrogenase 1A1 (Homo sapiens), P00352. Purified ALDH1A1, NADH fluorescence, propionaldehyde substrate;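 also: potency is read from the fitted curve at half-maximal effect; plate controls were no enzyme wells and a reference inhibitor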
Target sequence (P00352 whole entry, looked up): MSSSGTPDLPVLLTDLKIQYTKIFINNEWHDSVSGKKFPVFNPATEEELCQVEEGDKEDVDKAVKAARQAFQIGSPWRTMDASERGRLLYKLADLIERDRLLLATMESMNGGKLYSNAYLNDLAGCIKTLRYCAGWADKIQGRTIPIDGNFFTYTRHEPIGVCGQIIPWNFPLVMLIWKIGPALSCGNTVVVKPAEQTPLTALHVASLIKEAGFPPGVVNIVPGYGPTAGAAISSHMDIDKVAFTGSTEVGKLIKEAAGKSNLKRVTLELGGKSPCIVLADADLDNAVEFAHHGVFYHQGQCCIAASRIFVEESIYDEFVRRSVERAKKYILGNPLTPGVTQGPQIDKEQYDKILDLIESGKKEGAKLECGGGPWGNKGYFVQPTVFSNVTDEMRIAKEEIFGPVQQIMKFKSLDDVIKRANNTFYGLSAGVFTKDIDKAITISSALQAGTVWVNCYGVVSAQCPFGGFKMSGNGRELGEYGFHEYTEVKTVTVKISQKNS
HPGD inh = qHTS Assay for Inhibitors of HPGD (15-Hydroxyprostaglandin Dehydrogenase) | 15-hydroxyprostaglandin dehydrogenase [NAD(+)] (Homo sapiens), P15428 | purified HPGD, NADH fluorescence kinetic, PGE2 substrate | Potency, µM, without a hit: at the highest dose activity change, negative = inhibition, actives largely listed as inhibitors | actives 4.3% (n = 150,000); also: potency is read from the fitted curve at half-maximal effect
Target sequence (P15428 whole entry, looked up): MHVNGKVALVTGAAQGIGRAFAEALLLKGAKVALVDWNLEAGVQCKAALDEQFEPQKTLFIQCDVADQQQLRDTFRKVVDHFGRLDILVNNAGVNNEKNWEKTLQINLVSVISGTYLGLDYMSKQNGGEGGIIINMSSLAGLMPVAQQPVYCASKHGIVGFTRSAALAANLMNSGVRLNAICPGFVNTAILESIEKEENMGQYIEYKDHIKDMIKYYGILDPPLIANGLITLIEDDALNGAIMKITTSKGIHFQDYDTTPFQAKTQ
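NADH formation kinetics: reaction with 30 uM PGE2 and 1 mM NAD+ (final), 20 nM enzyme, Tris-HCl pH 8 with Tween 20, after 15 min compound preincubation at room temperature. Fluorescence change, last versus first of five reads.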
Numbers without * were called inactive; u = inconclusive; x = no result shown; [ ] = dose if it differs, or a comment. This is a sample that favours compounds with a hit; in the whole collection about 10% have one here. Unless noted, calls follow the shape of the dose curve; as a rule, active = well fitted inhibition curve with a large enough effect (not every such curve was filed as active); inconclusive = small, poorly fitted or top-dose-only effect, or another doubt; inactive = no such curve, though single readings can be large or run the other way. Unless noted, % is scaled to controls: 0 for no effect and ±100 for the full control effect.

SMILES | Luc counter | Lamin A splicing | PNC assembly inh | ALDH1A1 block | HPGD inh
c1ccc(OCc2nn3c(Cn4nnc5ccccc54)nnc3s2)cc1 | -2% | 22% | -13 | 7.9µM* | 8.9µM*
Cc1ccc2nc(NC(=S)NC(=O)c3ccc(OC(C)C)cc3)sc2c1 | 3% | u | 15 | 19µM* | 10µM*
COc1ccc(/C=N/n2cnn(Cc3ccccc3Cl)c2=S)cc1 | 2% | -6%[46 µM] | x | 10µM* | x
c1coc(-c2nnc3sc(Cc4cccs4)nn23)c1 | -8% | -16% | 13 | 20µM* | u
O=C(CSc1ccccc1)Nc1nnc(COc2ccc(Cl)cc2)s1 | 3% | 5% | 24 | 3.2µM* | 3.5µM*
CCN(CC)S(=O)(=O)c1ccc(N=NC2=C(O)CCCC2=O)cc1 | x | -7% | u | u | x
COc1ccc(/C=C2\SC(=S)N(N3C(=O)CCC3=O)C2=O)cc1O | 0% | u | x | u | x
O=C(CCCc1ccccc1)N1CCN(c2ccc([N+](=O)[O-])cc2)CC1 | -3% | -1%[0.0737 µM] | 53 | 22µM* | 0%
O=C(O)C[C@H](Nc1ccccc1)C(=O)O | -1%[7.66 µM] | x | x | -2%[13.5 µM] | -10%
Cc1cc(/C=N\NC(=O)COc2cccc3cccnc23)c(C)n1-c1ccccc1 | -2% | 0% | -14 | 14µM* | -16%
CCOC(=O)CSc1nc2cc(C(=O)N3CCCC3)ccc2c(=O)n1Cc1ccccc1 | -4% | -3% | 24 | 25µM* | -5%
COc1ccc(OCc2nn3c(Cn4cnc5ccccc54)nnc3s2)cc1 | -1% | u | 43 | 22µM* | 14µM*
C[C@@H](Oc1ccc(Oc2cnc3ccc(Cl)cc3n2)cc1)C(=O)O | 2% | u | x | u | 18µM*
COc1cccc(CNS(=O)(=O)c2cnc(N)nc2)c1 | x | 11%[46 µM] | x | x | x
Oc1ccccc1NCC(O)Cn1ccc2ccccc21 (stereo not drawn) | x | 10% | 10 | 14µM* | x
O=C(CCN1CCCCCC1)Nc1ccc2c(c1)OCCO2 | 2% | x | x | u | x
CCOc1ccc(N2C(=O)CC(SC(=NC)Nc3ccc(F)cc3)C2=O)cc1 (stereo not drawn) | -1% | -11% | -100* | 6% | -13%
COC(=O)[C@@]1(Cc2ccc(OC)cc2)[C@@H]2[C@@H](CC(=O)[C@H]2CC(=O)C(=O)N(C)C)CN1C(=O)c1ccccc1 | 1% | 2% | -88* | 18% | -5%
Cc1cc(NC(=O)CSc2nnc(-c3ccccc3)c(-c3ccccc3)n2)no1 | 4% | x | x | 2% | x
CCOc1nc(-c2ccccc2)ccc1-c1noc(-c2ccco2)n1 | -4% | 6% | -100* | 11% | u
O=C(NC1CCCC1)c1ccc(CNc2c(N3CCOCC3)c(=O)c2=O)cc1 | -1% | 11% | -8 | 5% | 7.9µM*
CCC(Oc1ccccc1)C(=O)Nc1nnc(S(=O)(=O)N(CC)CC)s1 (stereo not drawn) | x | 7%[46 µM] | x | x | x
Cc1cccc(NC(=O)N(Cc2cc3cc(C)ccc3[nH]c2=O)CC2COCCO2)c1 (stereo not drawn) | -1% | x | x | 32µM* | x
O=S(=O)(Nc1ccc(Cl)cn1)c1cccc(S(=O)(=O)c2ccccc2)c1 | -1% | x | x | 20µM* | x
Cc1ccc(-c2nn3c(C)nnc3s2)cc1NC(=O)c1ccc(-c2ccc(Cl)cc2Cl)o1 | -2% | 6% | 4 | u | u
SMILES | Luc counter | Lamin A splicing | PNC assembly inh | ALDH1A1 block | HPGD inh
Cn1c(-c2ccc(Cl)cc2)cnc1NCc1cc2c(cc1[N+](=O)[O-])OCO2 | -2% | -14% | -13 | 14µM* | 0%
Cc1cc(C)nc(SCC(=O)Nc2ncc(C(F)(F)F)cc2Cl)n1 | 3% | -9% | -25 | 10% | -6%
Cc1oc(-c2cccc(Cl)c2)nc1CSc1nc2ncccc2[nH]1 | x | 15%[46 µM] | x | x | x
Cc1ccc2nc(N/C(=N/S(=O)(=O)c3ccc(F)cc3)c3ccccc3)sc2c1 | 4% | u | x | u | x
O=C(CCCn1c(=S)[nH]c2ccccc2c1=O)N1CCCCC1 | 3% | -5% | -13 | u | 10µM*
Cc1cccc(C)c1NC(=S)NCCCN1CCCC1=O | -2% | 8% | u | u | 1%
O=C(NC1CC1)c1ccc(F)cc1Cl | -4% | -14% | 1 | -6% | 20µM*
COC(=O)c1ccc(N2CCOCC2)c(F)c1 | -3% | -10% | 9 | 10% | -2%
CCC(=O)N1c2ccccc2CC1C(=O)NCCCN1CCN(c2ccccc2)CC1 (stereo not drawn) | x | 4%[46 µM] | x | x | x
NNC(=O)Cc1cn(-c2ncc(C(F)(F)F)cc2Cl)c2ccccc12 | -2% | -4% | -10 | -4% | -14%
COc1ccc(CCNC(=O)CCCN2C(=O)c3ccccc3C2=O)cc1 | -2% | x | x | 14µM* | x
Cc1ccccc1Nc1nc(N)c2ccccc2n1 | 13µM* | u | x | -3% | x
COc1ccc(-c2csc(NC(=O)CN3C(=O)CCC3=O)n2)c(OC)c1 | 7% | -11% | u | -10% | -15%
O=C(O)C1C2C=CC(C2)C1C(=O)NCc1ccccn1 (stereo not drawn) | 14% | 2% | 1 | -1% | -8%
CCCc1cc(=O)[nH]c(SCc2nc(-c3ccccc3F)no2)n1 | x | -3%[46 µM] | x | x | x
Cc1ccccc1C(=O)Nc1ccccc1C(=O)OCc1cc(=O)n2ccsc2n1 | x | 11%[46 µM] | x | x | x
CC1(C)C(O)C=C[C@@]2(C)C1CC(=O)O[C@@]1(C)C3=CC(=O)OC(c4ccoc4)[C@]3(C)CCC21 (stereo partly drawn) | -10% | x | x | 22µM* | 0%
C[C@](N)(C(=O)O)c1ccc(-c2nn[nH]n2)cc1 | 4% | x | x | 16µM* | 26%
NNC(=O)c1ccc(COc2ccc3c(c2)CCC3)cc1 | -2% | -10% | u | 7.9µM* | -17%
O=C1C2C(C(=O)N1Cc1ccco1)C1C=CC2C12CC2 (stereo not drawn) | -1% | 6% | u | 13µM* | -7%
Cc1ccc(NC(=O)Nc2ccccc2C(N)=O)cc1 | x | x | x | 3% | x
N[C@@H](Cc1cc(-c2ccc(Cl)cc2Cl)cc(CP(=O)(O)O)c1O)C(=O)O | 3% | x | x | u | u
Cc1cc(C)cc(NC(=O)C(Cc2ccccc2)N2Cc3ccccc3C2=O)c1 (stereo not drawn) | x | -2%[46 µM] | x | x | x
CCOc1ccccc1C(=O)Nc1nnc(C(C)C)s1 | -1% | -8% | 25 | 1.3µM* | -12%
Cc1cc(Cc2cc(Cc3cc(C)cc(C(C)(C)C)c3O)c(C)cc2C)c(O)c(C(C)(C)C)c1 | 1%[7.66 µM] | x | x | 2%[13.5 µM] | -10%
